Reference: PubChem BioAssay AID1159580 (chemical genetic matrix, 2015)
In all, about 5,500 compounds went through this assay and about 2,000 (36%) were called active. Roughly 18% stayed inconclusive and do not appear here. Rule as the data show it: active = normalized growth mostly below about 0.91 (no sharp cut-off); inconclusive = no clear call, values can overlap the other calls; inactive = mostly above about 0.92. This is one part of the list.

Test: chemical genetic growth profiling, strain panel (AID 1159580);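 also: tested at 20 µM; growth read once vehicle control cultures reached saturation at 30 °C; 1 = growth at the plate median or of vehicle wells; lower values mean less growth of the strain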
Conditions: S. cerevisiae deletion strains, growth OD

Measured: normalized growth

O=c1cc(CSc2ccc(Cl)cc2)c2ccc(O)cc2o1
active: locus YDR477W, strain SNF1, hits give low values 0.674 | locus YER123W, strain YCK3, hits give low values 0.565 | locus YER133W, strain GLC7, hits give low values 0.572 | locus YGR040W, strain KSS1, hits give low values 0.631 | locus YGR052W, strain FMP48, hits give low values 0.436 | locus YHR030C, strain SLT2, hits give low values 0.452 | locus YHR079C, strain IRE1, hits give low values 0.405 | locus YHR082C, strain KSP1, hits give low values 0.472 | locus YJL095W, strain BCK1, hits give low values 0.432 | locus YKL048C, strain ELM1, hits give low values 0.656 | locus YKL067W, strain YNK1, hits give low values 0.732 | locus YKL101W, strain HSL1, hits give low values 0.682 | locus YKL203C, strain TOR2, hits give low values 0.66 | locus YLR113W, strain HOG1, hits give low values 0.265 | locus YLR403W, strain SFP1, hits give low values 0.639 | locus YML070W, strain DAK1, hits give low values 0.666 | locus YNL183C, strain NPR1, hits give low values 0.434 | locus YOR119C, strain RIO1, hits give low values 0.654 | locus YOR231W, strain MKK1, hits give low values 0.444 | locus YPL031C, strain PHO85, hits give low values 0.497 | locus YPL153C, strain RAD53, hits give low values 0.442 | locus YPL204W, strain HRR25, hits give low values 0.574 | locus YPL256C, strain CLN2, hits give low values 0.41
inactive: locus YAR019C, strain CDC15, hits give low values 0.937 | locus YBL105C, strain PKC1, hits give low values 0.963 | locus YBR135W, strain CKS1, hits give low values 0.944 | locus YBR136W, strain MEC1, hits give low values 0.949 | locus YBR160W, strain CDC28, hits give low values 0.96 | locus YDL017W, strain CDC7, hits give low values 0.964 | locus YDL028C, strain MPS1, hits give low values 0.956 | locus YDL101C, strain DUN1, hits give low values 0.974 | locus YDL108W, strain KIN28, hits give low values 0.955 | locus YDL132W, strain cdc53, hits give low values 0.944 | locus YDL214C, strain PRR2, hits give low values 0.738 | locus YDR052C, strain DBF4, hits give low values 0.962 | locus YDR054C, strain cdc34, hits give low values 0.937 | locus YDR226W, strain ADK1, hits give low values 0.959 | locus YFL009W, strain cdc4, hits give low values 0.935 | locus YFL029C, strain CAK1, hits give low values 0.943 | locus YFR003C, strain YPI1, hits give low values 0.959 | locus YFR019W, strain FAB1, hits give low values 0.826 | locus YFR028C, strain CDC14, hits give low values 0.954 | locus YGR092W, strain DBF2, hits give low values 0.63 | locus YHR205W, strain SCH9, hits give low values 0.759 | locus YIL147C, strain SLN1, hits give low values 0.95 | locus YJL128C, strain PBS2, hits give low values 0.92 | locus YJL157C, strain FAR1, hits give low values 0.737 | locus YJR016C, strain ILV3, hits give low values 0.945 | locus YJR066W, strain TOR1 (second series), hits give low values 0.738 | locus YJR066W, strain TOR1, hits give low values 0.534 | locus YKL193C, strain SDS22, hits give low values 0.947 | locus YLR133W, strain CKI1, hits give low values 0.747 | locus YMR001C, strain CDC5, hits give low values 0.944 | locus YMR205C, strain PFK2 (second series), hits give low values 0.748 | locus YMR277W, strain FCP1, hits give low values 0.928 | locus YNL006W, strain LST8, hits give low values 0.958 | locus YNL020C, strain ARK1, hits give low values 0.719 | locus YNL161W, strain CBK1, hits give low values 0.947 | locus YNL207W, strain RIO2, hits give low values 0.946 | locus YNL222W, strain SSU72, hits give low values 0.944 | locus YNL307C, strain MCK1 (second series), hits give low values 0.686 | locus YOL078W, strain AVO1, hits give low values 0.939 | locus YOL136C, strain PFK27, hits give low values 0.748 | locus YOR061W, strain CKA2, hits give low values 0.712 | locus YOR329C, strain SCD5, hits give low values 0.955 | locus YPL209C, strain IPL1, hits give low values 0.955 | locus YPR025C, strain CCL1, hits give low values 0.952 | locus YPR106W, strain ISR1, hits give low values 0.952 | locus YPR111W, strain DBF20, hits give low values 0.951 | strain NNK1, hits give low values 0.948 | strain TSCII, hits give low values 0.934
